Experimental data reported in ChEMBL document CHEMBL1961873, “Compounds: GSK PKIS; Assays: Nanosyn kinase panel” (2012).

Key:
[1] = tested on: Epidermal growth factor receptor (Homo sapiens), P00533 [T790M]; conditions: at 1 µM
[2] = tested on: Epidermal growth factor receptor (Homo sapiens), P00533 [L858R,T790M]; conditions: at 0.1 µM
[3] = tested on: Epidermal growth factor receptor (Homo sapiens), P00533 [L858R,T790M]; conditions: at 1 µM
[4] = target: Ephrin type-A receptor 2 (Homo sapiens) (UniProt P29317); conditions: at 0.1 µM
[5] = target: Ephrin type-A receptor 2 (Homo sapiens) (UniProt P29317); conditions: at 1 µM
[6] = target: T1, Ephrin type-A receptor 3 (Homo sapiens) (UniProt P29320); conditions: at 0.1 µM
T1 sequence (whole entry): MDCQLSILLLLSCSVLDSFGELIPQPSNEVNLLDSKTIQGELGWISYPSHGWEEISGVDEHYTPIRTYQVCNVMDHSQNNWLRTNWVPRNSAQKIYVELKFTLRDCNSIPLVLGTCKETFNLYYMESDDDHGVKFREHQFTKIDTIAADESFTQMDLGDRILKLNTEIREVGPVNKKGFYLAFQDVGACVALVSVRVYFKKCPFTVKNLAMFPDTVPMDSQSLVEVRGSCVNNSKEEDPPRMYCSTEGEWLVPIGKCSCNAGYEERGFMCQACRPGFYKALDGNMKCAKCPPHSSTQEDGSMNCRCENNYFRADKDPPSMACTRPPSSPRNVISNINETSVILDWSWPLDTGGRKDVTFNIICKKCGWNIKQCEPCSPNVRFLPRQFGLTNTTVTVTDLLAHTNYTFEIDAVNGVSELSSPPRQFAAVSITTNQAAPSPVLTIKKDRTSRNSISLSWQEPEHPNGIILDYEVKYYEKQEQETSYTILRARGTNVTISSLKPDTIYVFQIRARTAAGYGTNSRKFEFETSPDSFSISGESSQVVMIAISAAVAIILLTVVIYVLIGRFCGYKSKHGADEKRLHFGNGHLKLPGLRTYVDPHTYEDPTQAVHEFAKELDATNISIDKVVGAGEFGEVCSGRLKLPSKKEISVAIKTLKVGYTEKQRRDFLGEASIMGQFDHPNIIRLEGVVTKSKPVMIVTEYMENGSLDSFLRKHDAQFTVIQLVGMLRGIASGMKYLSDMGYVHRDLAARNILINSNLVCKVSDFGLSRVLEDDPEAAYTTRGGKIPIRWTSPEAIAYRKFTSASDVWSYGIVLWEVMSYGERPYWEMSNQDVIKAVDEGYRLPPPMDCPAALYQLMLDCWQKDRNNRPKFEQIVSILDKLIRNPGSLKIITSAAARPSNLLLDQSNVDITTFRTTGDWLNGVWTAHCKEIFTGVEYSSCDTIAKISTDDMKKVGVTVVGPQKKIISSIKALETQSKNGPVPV

[7] = target: T1, Ephrin type-A receptor 3 (Homo sapiens); conditions: at 1 µM
[8] = target: Ephrin type-A receptor 4 (Homo sapiens) (UniProt P54764); conditions: at 0.1 µM
[9] = target: Ephrin type-A receptor 4 (Homo sapiens) (UniProt P54764); conditions: at 1 µM
[10] = target: T2, Ephrin type-B receptor 2 (Homo sapiens) (UniProt P29323); conditions: at 0.1 µM
T2 sequence (whole entry): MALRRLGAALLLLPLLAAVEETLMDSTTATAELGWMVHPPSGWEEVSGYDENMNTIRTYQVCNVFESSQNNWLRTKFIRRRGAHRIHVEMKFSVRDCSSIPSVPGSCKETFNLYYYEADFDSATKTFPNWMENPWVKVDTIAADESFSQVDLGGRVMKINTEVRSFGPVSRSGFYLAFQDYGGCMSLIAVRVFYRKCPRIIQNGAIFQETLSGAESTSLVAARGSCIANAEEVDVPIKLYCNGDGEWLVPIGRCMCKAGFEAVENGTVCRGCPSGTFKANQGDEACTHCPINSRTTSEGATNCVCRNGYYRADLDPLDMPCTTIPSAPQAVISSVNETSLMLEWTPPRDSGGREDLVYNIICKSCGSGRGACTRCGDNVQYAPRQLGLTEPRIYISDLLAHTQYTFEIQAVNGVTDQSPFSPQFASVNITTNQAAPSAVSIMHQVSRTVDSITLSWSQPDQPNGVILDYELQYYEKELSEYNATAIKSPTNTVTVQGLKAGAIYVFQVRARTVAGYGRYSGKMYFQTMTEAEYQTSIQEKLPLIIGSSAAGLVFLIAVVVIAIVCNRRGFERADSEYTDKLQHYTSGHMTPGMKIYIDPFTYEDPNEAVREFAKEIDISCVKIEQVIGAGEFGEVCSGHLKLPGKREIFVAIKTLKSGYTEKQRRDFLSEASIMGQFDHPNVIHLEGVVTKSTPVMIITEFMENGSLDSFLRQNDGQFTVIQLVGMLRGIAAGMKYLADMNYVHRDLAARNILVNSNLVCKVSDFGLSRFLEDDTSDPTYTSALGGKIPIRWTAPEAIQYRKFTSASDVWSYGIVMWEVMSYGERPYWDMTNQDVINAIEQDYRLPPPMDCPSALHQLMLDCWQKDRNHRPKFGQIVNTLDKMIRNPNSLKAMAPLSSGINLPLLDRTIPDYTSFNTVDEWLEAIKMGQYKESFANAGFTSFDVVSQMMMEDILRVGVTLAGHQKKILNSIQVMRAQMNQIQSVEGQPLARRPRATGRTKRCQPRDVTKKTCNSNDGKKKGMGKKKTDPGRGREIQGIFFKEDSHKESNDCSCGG

[11] = target: T2, Ephrin type-B receptor 2 (Homo sapiens); conditions: at 1 µM
[12] = target: T3, Ephrin type-B receptor 3 (Homo sapiens) (UniProt P54753); conditions: at 0.1 µM
T3 sequence (whole entry): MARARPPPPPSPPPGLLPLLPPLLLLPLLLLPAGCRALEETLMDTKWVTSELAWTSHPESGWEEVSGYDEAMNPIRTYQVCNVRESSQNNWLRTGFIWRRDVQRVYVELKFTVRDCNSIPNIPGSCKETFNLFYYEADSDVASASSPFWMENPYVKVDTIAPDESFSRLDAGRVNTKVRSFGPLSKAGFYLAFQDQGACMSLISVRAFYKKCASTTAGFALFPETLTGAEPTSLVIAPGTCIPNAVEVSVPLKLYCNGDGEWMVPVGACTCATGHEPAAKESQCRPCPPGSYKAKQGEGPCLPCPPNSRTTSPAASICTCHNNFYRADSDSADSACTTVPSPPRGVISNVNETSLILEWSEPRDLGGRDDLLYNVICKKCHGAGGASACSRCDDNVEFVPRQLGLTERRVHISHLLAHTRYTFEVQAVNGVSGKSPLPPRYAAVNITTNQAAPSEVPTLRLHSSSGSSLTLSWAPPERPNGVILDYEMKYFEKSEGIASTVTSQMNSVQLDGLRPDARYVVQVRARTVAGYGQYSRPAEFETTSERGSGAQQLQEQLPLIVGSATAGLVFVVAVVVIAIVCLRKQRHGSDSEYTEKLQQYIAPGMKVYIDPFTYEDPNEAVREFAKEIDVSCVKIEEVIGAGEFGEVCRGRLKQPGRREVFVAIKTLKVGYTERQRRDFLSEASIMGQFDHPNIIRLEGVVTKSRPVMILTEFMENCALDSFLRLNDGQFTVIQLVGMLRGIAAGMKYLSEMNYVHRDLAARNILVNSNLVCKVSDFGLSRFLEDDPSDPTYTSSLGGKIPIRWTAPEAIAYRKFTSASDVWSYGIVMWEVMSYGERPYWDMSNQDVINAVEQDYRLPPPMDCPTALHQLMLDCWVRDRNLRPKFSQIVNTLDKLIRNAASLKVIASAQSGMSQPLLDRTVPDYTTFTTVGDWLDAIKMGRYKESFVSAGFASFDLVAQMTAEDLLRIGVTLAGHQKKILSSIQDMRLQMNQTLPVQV

[13] = target: T3, Ephrin type-B receptor 3 (Homo sapiens); conditions: at 1 µM
[14] = target: T4, Ephrin type-B receptor 4 (Homo sapiens) (UniProt P54760); conditions: at 0.1 µM
T4 sequence (whole entry): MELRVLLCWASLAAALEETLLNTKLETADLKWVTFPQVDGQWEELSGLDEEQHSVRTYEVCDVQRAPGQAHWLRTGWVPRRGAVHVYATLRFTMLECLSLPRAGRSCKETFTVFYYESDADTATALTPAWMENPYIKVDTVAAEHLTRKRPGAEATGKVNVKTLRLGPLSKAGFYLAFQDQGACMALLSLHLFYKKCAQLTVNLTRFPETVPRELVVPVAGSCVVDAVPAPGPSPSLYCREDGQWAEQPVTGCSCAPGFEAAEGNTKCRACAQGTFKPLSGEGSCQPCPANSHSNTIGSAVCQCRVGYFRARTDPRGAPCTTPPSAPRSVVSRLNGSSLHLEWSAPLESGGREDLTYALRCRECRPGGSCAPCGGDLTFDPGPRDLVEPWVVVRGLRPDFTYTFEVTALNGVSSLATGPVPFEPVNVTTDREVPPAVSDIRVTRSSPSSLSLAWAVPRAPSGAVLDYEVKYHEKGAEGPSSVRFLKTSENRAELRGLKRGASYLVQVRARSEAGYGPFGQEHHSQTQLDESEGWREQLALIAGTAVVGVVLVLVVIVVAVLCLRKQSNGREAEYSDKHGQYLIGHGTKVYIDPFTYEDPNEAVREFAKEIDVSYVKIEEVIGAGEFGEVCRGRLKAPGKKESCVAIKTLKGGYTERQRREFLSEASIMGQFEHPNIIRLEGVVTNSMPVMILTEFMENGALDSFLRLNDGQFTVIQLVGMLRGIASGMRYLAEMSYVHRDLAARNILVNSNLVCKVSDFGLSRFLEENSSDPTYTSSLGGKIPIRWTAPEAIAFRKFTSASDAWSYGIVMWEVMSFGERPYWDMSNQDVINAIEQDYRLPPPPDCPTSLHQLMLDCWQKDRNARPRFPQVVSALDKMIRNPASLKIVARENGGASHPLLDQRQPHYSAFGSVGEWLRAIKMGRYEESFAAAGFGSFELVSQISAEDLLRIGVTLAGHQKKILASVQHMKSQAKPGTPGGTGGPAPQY

[15] = target: T4, Ephrin type-B receptor 4 (Homo sapiens); conditions: at 1 µM
[16] = target: Receptor tyrosine-protein kinase erbB-2 (Homo sapiens) (UniProt P04626); conditions: at 0.1 µM
[17] = target: Receptor tyrosine-protein kinase erbB-2 (Homo sapiens) (UniProt P04626); conditions: at 1 µM
[18] = target: Receptor tyrosine-protein kinase erbB-4 (Homo sapiens) (UniProt Q15303); conditions: at 0.1 µM
[19] = target: Receptor tyrosine-protein kinase erbB-4 (Homo sapiens) (UniProt Q15303); conditions: at 1 µM
[20] = target: Tyrosine-protein kinase Fer (Homo sapiens) (UniProt P16591); conditions: at 0.1 µM;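 further: reported figures are averaged percent inhibition of FER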
Tyrosine-protein kinase Fer (Homo sapiens), sequence (P16591 whole entry, looked up): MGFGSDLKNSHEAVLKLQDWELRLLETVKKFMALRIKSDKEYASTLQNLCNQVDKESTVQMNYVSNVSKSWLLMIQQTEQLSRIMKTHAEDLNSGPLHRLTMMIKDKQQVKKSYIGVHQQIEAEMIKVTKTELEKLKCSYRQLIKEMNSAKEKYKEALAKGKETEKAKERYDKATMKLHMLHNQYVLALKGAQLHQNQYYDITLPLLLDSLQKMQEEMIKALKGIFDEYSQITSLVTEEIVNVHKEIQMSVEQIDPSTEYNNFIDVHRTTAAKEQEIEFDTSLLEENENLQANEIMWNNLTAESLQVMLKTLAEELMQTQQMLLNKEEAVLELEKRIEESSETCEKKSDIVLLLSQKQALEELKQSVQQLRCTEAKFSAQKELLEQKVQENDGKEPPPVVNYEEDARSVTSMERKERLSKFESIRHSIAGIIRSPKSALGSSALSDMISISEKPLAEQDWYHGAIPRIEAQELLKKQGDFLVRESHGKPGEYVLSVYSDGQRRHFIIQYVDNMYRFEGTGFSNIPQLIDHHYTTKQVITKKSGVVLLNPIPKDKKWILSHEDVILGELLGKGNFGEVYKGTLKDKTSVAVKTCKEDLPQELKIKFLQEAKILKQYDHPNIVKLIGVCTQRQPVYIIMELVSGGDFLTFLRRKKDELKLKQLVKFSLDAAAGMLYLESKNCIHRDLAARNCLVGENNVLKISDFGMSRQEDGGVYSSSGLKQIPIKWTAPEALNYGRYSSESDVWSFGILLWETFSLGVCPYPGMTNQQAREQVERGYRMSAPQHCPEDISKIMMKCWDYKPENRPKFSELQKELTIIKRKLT

Receptor tyrosine-protein kinase erbB-2 (Homo sapiens), sequence (P04626 whole entry): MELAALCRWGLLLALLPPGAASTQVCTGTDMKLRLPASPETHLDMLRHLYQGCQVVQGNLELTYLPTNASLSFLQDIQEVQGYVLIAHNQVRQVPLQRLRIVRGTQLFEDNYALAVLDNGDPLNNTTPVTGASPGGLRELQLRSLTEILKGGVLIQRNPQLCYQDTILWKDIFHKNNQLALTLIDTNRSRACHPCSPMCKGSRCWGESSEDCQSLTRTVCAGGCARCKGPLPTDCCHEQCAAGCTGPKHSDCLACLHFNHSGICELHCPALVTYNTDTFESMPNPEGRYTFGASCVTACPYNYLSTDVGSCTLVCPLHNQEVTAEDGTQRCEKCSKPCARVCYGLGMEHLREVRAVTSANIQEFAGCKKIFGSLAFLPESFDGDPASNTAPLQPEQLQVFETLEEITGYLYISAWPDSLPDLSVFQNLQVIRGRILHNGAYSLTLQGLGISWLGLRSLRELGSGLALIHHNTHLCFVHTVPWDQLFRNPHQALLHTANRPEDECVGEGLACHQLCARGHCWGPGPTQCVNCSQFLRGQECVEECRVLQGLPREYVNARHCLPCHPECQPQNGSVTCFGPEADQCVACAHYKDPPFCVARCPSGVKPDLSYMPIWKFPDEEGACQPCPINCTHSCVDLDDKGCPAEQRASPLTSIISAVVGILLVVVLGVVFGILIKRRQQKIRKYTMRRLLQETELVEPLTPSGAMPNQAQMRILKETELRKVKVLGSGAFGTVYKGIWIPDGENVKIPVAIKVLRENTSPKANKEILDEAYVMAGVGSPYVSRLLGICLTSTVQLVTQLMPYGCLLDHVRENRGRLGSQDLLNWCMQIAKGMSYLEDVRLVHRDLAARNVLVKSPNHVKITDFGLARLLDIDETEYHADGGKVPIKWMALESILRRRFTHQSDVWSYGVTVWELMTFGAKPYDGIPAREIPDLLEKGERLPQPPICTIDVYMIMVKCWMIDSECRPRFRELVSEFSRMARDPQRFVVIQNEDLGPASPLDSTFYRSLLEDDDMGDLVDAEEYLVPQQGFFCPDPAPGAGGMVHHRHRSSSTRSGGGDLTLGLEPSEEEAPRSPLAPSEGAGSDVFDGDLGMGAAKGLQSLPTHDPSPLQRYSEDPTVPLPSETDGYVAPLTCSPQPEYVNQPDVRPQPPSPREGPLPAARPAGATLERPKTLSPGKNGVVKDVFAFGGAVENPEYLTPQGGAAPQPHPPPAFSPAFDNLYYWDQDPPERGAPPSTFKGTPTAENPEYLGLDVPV
Ephrin type-A receptor 4 (Homo sapiens), sequence (P54764 whole entry): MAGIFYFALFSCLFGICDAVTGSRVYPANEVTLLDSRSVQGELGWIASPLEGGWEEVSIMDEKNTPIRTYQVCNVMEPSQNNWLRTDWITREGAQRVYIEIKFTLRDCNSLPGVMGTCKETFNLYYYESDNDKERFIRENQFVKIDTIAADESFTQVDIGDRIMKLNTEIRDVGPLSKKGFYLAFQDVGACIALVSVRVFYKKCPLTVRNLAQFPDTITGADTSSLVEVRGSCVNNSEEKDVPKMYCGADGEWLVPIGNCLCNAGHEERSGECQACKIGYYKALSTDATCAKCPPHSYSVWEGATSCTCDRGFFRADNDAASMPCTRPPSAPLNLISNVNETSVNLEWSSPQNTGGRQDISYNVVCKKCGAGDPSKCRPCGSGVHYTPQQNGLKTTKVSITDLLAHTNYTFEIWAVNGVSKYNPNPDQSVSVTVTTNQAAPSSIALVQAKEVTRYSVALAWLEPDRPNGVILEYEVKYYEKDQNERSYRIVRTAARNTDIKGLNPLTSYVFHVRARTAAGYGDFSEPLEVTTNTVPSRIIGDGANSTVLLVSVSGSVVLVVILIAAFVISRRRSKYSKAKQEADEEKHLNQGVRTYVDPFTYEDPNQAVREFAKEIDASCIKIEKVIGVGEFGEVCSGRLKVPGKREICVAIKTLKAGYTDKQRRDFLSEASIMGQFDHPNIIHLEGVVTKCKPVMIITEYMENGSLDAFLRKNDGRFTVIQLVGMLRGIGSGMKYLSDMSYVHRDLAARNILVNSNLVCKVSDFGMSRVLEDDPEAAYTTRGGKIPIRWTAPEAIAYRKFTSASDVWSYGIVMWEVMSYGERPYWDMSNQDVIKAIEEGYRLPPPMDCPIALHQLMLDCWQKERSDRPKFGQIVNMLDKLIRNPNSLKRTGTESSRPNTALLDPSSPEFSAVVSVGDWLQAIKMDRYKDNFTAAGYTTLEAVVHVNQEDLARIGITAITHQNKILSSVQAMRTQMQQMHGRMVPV
Epidermal growth factor receptor (Homo sapiens), P00533 [T790M], sequence (P00533 whole entry T790M): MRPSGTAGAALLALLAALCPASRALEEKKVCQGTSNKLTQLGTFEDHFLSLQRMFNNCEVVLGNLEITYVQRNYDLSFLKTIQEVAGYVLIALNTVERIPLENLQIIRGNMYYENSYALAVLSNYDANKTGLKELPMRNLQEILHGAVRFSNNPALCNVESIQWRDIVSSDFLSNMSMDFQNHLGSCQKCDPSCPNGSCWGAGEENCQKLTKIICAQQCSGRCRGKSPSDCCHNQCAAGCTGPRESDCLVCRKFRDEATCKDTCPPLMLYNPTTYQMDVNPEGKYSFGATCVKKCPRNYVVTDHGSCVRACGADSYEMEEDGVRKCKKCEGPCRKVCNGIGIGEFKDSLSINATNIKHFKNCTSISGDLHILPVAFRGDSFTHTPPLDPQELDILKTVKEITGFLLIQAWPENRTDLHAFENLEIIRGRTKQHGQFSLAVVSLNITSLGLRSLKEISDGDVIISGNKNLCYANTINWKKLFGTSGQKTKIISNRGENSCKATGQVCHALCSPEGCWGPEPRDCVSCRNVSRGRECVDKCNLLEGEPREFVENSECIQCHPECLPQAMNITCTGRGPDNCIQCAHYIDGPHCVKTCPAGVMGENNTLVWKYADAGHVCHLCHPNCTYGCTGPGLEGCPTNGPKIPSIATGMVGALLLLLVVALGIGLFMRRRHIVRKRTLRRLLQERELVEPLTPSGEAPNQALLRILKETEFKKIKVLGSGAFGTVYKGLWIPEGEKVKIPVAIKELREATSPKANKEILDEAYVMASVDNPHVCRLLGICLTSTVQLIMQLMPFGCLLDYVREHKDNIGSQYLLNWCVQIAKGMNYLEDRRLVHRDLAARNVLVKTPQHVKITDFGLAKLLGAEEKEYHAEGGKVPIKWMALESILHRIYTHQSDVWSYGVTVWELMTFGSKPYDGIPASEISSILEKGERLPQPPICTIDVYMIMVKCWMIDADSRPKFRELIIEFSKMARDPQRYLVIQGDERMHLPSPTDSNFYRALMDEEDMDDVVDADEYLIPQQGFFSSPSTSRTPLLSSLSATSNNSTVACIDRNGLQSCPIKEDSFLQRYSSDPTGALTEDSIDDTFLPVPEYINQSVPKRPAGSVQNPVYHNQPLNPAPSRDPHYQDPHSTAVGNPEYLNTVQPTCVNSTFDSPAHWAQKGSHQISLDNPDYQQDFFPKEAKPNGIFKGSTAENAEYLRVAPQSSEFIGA

Row | SMILES | inhibition [1] [%] | inhibition [2] [%] | inhibition [3] [%] | inhibition [4] [%] | inhibition [5] [%] | inhibition [6] [%] | inhibition [7] [%] | inhibition [8] [%] | inhibition [9] [%] | inhibition [10] [%] | inhibition [11] [%] | inhibition [12] [%] | inhibition [13] [%] | inhibition [14] [%] | inhibition [15] [%] | inhibition [16] [%] | inhibition [17] [%] | inhibition [18] [%] | inhibition [19] [%] | inhibition [20] [%]
1 | COc1cc(Nc2ncc3c(C)nc(-c4cccc(C(F)(F)F)c4)n3n2)cc(OC)c1OC | 5.56 | -1.07 | 5.23 | 4.32 | 17.5 | 6.02 | 10.7 | 22.4 | 56.1 | 17.1 | 57.1 | 6.46 | 3.53 | 5.85 | 31.1 | 0.82 | 3.68 | 5.34 | 8.32 | 3.27
2 | N#Cc1ccc(Oc2nccc(-c3c(-c4ccc(F)cc4)ncn3C3CCNCC3)n2)cc1 | 3.42 | -0.53 | 0.7 | 0.81 | 0.1 | 2.13 | 3.63 | 7.21 | 9.65 | 11 | 10.3 | 5.17 | 5.31 | -0.34 | 2.48 | 4.34 | 2.33 | 9.54 | 11.9 | 3.43
3 | CN(C)c1ccc2c(c1)/C(=C/Nc1ccc(S(N)(=O)=O)cc1)C(=O)N2 | 0.66 | 0.14 | 6.28 | -2.54 | -2.52 | 2.63 | 3.13 | -0.17 | 1.13 | 3.5 | 5.77 | 4.11 | 1.83 | 2.11 | 3.08 | 0.32 | 3.44 | 4.88 | 7.65 | 2.36
4 | c1ccc(-c2n[nH]cc2-c2ccnc(-c3ccc(OCCN4CCOCC4)cc3)c2)nc1 | -0.63 | 1.82 | -2.02 | 4.75 | 2.42 | -1.39 | -0.22 | -5.11 | -9.05 | 0.38 | 5.59 | -5.09 | -7.2 | -1.67 | 0.63 | -3.69 | -4.37 | 3.65 | 2.65 | 7.06
5 | COc1cc2ncn(-c3cc(OCc4ccccc4C(F)(F)F)c(C(C)=O)s3)c2cc1OC | 0.97 | -1.84 | 0.68 | 1.98 | 2.23 | 1.78 | 4.66 | 5.55 | 10.6 | 5.43 | 9 | 3.62 | 3.29 | 0.64 | 3.47 | 3.47 | 4.43 | 6.91 | 9.68 | 2.43
6 | C#Cc1cccc(Nc2ncnc3ccc(OCCCCNCCS(C)(=O)=O)cc23)c1 | 14.6 | 3.12 | 22.8 | -2.77 | -2.32 | 1.3 | 5.15 | 12.3 | 15.3 | 10.3 | 19.4 | 4.21 | 0.73 | 1.68 | -1.52 | 6.37 | 29.9 | 24.8 | 63.8 | 2.76
7 | NC(=O)c1cc(-c2ccc(F)cc2)cc(-c2ccncc2)c1N | 3.83 | 0.39 | -0.62 | 0.4 | 3.67 | 4.53 | 2.83 | 10.1 | 12.7 | 5.78 | 8.83 | 5.88 | 5.99 | 3.64 | 3.21 | 4.35 | 4.97 | 7.7 | 11.7 | 1.98
